Compounds with a hit are over-represented: about 1.9% of the library has one in this group of screens.
p47phox inh: p47phox (human) inhibition; p47phox/p22phox peptide binding, fluorescence polarization, 2 h; P14598; AID 1274; actives 0.53% (n = 220,000); inhibition, % at 24.7 µM;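 active = inhibition above about 30%, limit read from the data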
NR1D1 modulator: modulators of human Rev-erb alpha DNA binding; P20393; Rev-erbα–FITC-DNA binding, fluorescence polarization, 90 min; activity, % at 10 µM; actives 0.79% (n = 370,000);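 active = activity above about 14%, limit read from the data; passing the limit was not always enough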
EBNA-1 inh: blocks EBNA-1 binding to DNA. EBNA-1 DNA binding, fluorescence polarization. inhibition, % at 14.8 µM. actives 0.34% (n = 300,000); in the data active = inhibition above about 28%
ZTA DNA inh: ZTA (EBV) inhibition in EBNA-1 counter-screen. P03206. ZTA-DNA binding, fluorescence polarization. inhibition, % at 11 µM. actives 0.15% (n = 320,000). AID 2234; in the data active = inhibition above about 33%
Target sequence (P03206 whole entry, looked up): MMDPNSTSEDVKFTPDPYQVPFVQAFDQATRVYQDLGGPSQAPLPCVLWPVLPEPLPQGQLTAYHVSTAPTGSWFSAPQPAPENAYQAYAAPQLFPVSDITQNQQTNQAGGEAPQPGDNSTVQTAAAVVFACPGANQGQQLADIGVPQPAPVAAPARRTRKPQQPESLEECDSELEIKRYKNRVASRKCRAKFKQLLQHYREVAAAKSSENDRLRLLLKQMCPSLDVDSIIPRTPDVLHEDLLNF
aDG glyco up: increases alpha dystroglycan glycosylation; Pro5-aDG cells, alpha-DG glycosylation AlphaScreen (IIH6); 0% Pro5, 100% B10-LARGE cell signal; activation, % at 10 µM; actives 0.22% (n = 360,000);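 active = activation of at least 8% versus controls, or a plate z-score of at least 8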;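 also: Pro5 are CHO cells carrying HIG-tagged alpha-DG that lacks glycosylation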
PG9 binder: small molecules binding HIV-1 gp120 antibody PG9. actives 0.43% (n = 360,000). AID 624416. inhibition, % at 6.7 µM. TR-FRET gp120-PG9 antibody binding; in the data active = inhibition above about 8.5%
PG9 binder conf: confirmation of small molecules binding HIV-1 gp120 antibody PG9; shares compounds with PG9 binder; inhibition, % at 6.7 µM; TR-FRET PG9 antibody binding, biochemical; AID 651571; actives 90% (n = 1,500); in the data active = inhibition above about 9%
PGV04 Ab binding: counter-screen for PG9 binders: binding control antibody PGV04; inhibition, % at 6.7 µM; actives 95% (n = 1,500); shares compounds with PG9 binder; TR-FRET PGV04 antibody-gp120 binding, biochemical; in the data active = inhibition above about 9.5%
PG9 bind DR: small molecules binding HIV-1 gp120 antibody PG9. 95 tested, under 10 active. AID 651848. shares compounds with PG9 binder. IC50, µM. TR-FRET PG9 antibody-gp120 binding inhibition; in the data active = IC50 below about 10 µM
PGV04 DR counter: binds control antibody PGV04 in PG9 counter-screen; actives 20% (n = 95); TR-FRET binding to control antibody PGV04; AID 651937; shares compounds with PG9 binder; IC50, µM
PG126 DR counter: PG126 binding, dose response counter-screen. shares compounds with PG9 binder. TR-FRET binding to antibody PG126, counterscreen. actives 20% (n = 95). IC50, µM
Rev-erbA confirm: confirmation of modulators of human Rev-erb alpha DNA binding; shares compounds with NR1D1 modulator; Rev-erb alpha FITC-DNA binding, fluorescence polarization, 90 min; activation, % at 25 µM; actives 61% (n = 3,000); AID 1259319;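 active = activation at or above a set limit, or at least 3 SD above the negative control mean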
RORg counter: counter-screen for Rev-erb alpha modulators: RORgamma DNA binding; shares compounds with NR1D1 modulator; purified RORgamma protein-FITC-DNA binding, fluorescence polarization; IC50, µM; actives 8% (n = 910);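 active = Compounds whose fitted half-maximal concentration for disrupting protein-DNA binding is below 10 micromolar; the record names Rev-erb in its text, so the target is in doubt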
A number is an active result; i = inactive; nt = no result given. Rule as the data show it, unless noted: active = IC50 below about 9 µM; inactive = the rest.

SMILES	p47phox inh	NR1D1 modulator	EBNA-1 inh	ZTA DNA inh	aDG glyco up	PG9 binder	PG9 binder conf	PGV04 Ab binding	Rev-erbA confirm	others
O=C(C1=C(O)C(=O)N(CCCN2CCOCC2)C1c1ccc(Cl)cc1)c1cc2ccccc2o1 (stereo not given)	nt	i	i	i	nt	19.9	23.8	29.7	nt
S=c1[nH]cc(-c2ccc(Cl)cc2)n1Cc1ccccc1	i	26	i	i	i	16	17	21	i
COc1ccc(NC(=O)NNC(=O)COc2ccc3cc(Br)ccc3c2)c(OC)c1	nt	118	i	i	i	61	63	74	111	RORg counter=i
CCCCCCn1c(SCC(=O)Nc2cc(C)on2)nc2ccccc2c1=O	i	41	i	i	i	31	23	32	18
CCCn1c(=O)c(-c2nc3ccccc3[nH]2)c(O)c2ccccc21	i	26	i	i	i	50	62	71	i
O=C(CSc1nnc(-c2ccc3c(c2)OCO3)n1-c1ccccc1)c1ccc(Cl)cc1	i	i	i	i	i	i	nt	nt	nt
Nc1nc(-c2ccc(Cl)cc2)nc(-c2ccc(Cl)cc2)n1	i	i	i	i	i	i	nt	nt	nt
N#Cc1ccsc1NC(=O)COC(=O)c1cc(Br)ccc1O	i	48	i	i	i	34	38	60	32	RORg counter=i
CSc1nc(-c2ccc(Cl)cc2)nc(N)c1C#N	i	29	i	i	i	25	49	67	i
Cc1sc(NC(=S)NC(=O)C2CCCCC2)c(C(N)=O)c1C	i	i	i	i	i	31.6	23.7	31.1	nt
CCCC1CCC2(CC1)CCC2OC(=O)Nc1cccc(C(F)(F)F)c1 (stereo not given)	nt	i	nt	nt	nt	nt	nt	nt	nt
O=C(c1cc2cc(Cl)ccc2[nH]1)N1CCN(c2ccccn2)CC1	nt	51	i	i	i	27	i	23	41	RORg counter=5.4
C=CCn1c(SCC(=O)Nc2ccc(CCCC)cc2)nnc1-c1ccc(Cl)cc1	nt	i	nt	nt	nt	nt	nt	nt	nt
COC(=O)[C@H]1C[C@@]2(C)c3ccccc3N(S(=O)(=O)c3ccccc3)[C@H]2N1C(=O)CNC1CCCCC1	nt	i	nt	nt	nt	nt	nt	nt	nt
Brc1cc(Br)c2nc3c(cc2c1)CCC3	nt	33	i	i	i	52	58	66	23
COc1cc(OC)cc(-c2c(Sc3ccccc3)c3cc(-c4ccc5c(c4)OCCO5)ccc3n2C)c1	nt	23	nt	nt	i	45	55	73	21
Cn1cc(CNC(=O)c2cc(-c3ccc(Br)cc3)nc3ccccc23)cn1	i	i	i	i	i	i	nt	nt	nt
COc1cc(OC)cc(C(=O)Nc2sc3c(c2C(N)=O)CCC3)c1	nt	i	i	i	i	50	18	31	nt
CCC(=O)N=c1sc2cc(F)cc(F)c2n1C	nt	i	i	i	i	i	nt	nt	nt
COC(=O)c1ccc2nc(-c3ccc(OC)c(OC)c3)c(Cc3ccccc3C(F)(F)F)n2c1	nt	i	nt	nt	nt	i	nt	nt	nt
CC1COc2c(N3CCN(C)CC3)c(F)cc3c(=O)c(C(=O)O)cn1c23 (stereo not given)	i	i	i	i	i	i	nt	nt	nt
Cc1cc(N2CCC[C@@H]2C)nc2ccccc12	nt	i	nt	nt	nt	nt	nt	nt	nt
CCn1c(SCC(=O)Nc2ccc(C(N)=O)cc2)nc2sc(C)c(C)c2c1=O	nt	i	nt	nt	nt	nt	nt	nt	nt

Screening results from PubChem BioAssay.
